Holding throughout (test): yeast three-hybrid, YBZ-1, SC-Leu-His + 0.5 mM 3-AT, 4 days
Conditions in all cases: tags: N-Gal4 AD-HA kept; label: inside an RPR1-promoter hybrid RNA with tandem MS2 sites; ssRNA

Assay [1] deals with PUM1 PUF domain R4-QGA (Homo sapiens, UniProt Q14671 828-1176, N971Q;H972G;Q975A). A digest of the protocol: (§1)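 Pumilio-1 PUF domain libraries, randomized (NNK) at the three base-contacting residues of each repeat, were co-expressed with matching RNA elements from a centromeric plasmid in strain YBZ-1 (LexA–MS2 coat fusion, HIS3 reporter). Transformants were plated on SC-Leu (input) and SC-Leu-His + 0.5 mM 3-AT (selection) for four days, and repeat regions were PCR-amplified and Illumina-sequenced. The interaction score is the log2 change in variant frequency from input to selection, with pseudocount 1 where absent.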

For assay [2], the target named is PUM1 PUF domain R3-RMK (Homo sapiens, UniProt Q14671 828-1176, C935R;R936M;Q939K). The method in brief:
as §1

In assay [3] the target is PUM1 PUF domain R1-VFR (Homo sapiens, UniProt Q14671 828-1176, S863V;R864F;Q867R). The method in brief:
as §1

Assay [4] addresses PUM1 PUF domain R1-GAS (Homo sapiens, UniProt Q14671 828-1176, S863G;R864A;Q867S). A digest of the protocol: as §1
Assay [5] deals with PUM1 PUF domain R5-TRA (Homo sapiens, UniProt Q14671 828-1176, C1007T;Q1011A). The method in brief: as §1
The target in assay [6] is PUM1 PUF domain R7-QNR (Homo sapiens, UniProt Q14671 828-1176, S1079Q;E1083R). A digest of the protocol:
as §1

Assay [7] has as its target PUM1 PUF domain R7-RVR (Homo sapiens, UniProt Q14671 828-1176, S1079R;N1080V;E1083R). A digest of the protocol:
as §1

Assay [8] deals with PUM1 PUF domain R8-KNR (Homo sapiens, UniProt Q14671 828-1176, N1122K;Y1123N;Q1126R). The method in brief:
as §1

Assay [9] deals with PUM1 PUF domain R8-RYK (Homo sapiens, UniProt Q14671 828-1176, N1122R;Q1126K). A digest of the protocol: as §1
Assay [10] deals with PUM1 PUF domain R3-MCG (Homo sapiens, UniProt Q14671 828-1176, C935M;R936C;Q939G). The method in brief:
as §1

Assay [11] concerns the target PUM1 PUF domain R5-GQA (Homo sapiens, UniProt Q14671 828-1176, C1007G;R1008Q;Q1011A). The method in brief: as §1
Assay [12] addresses PUM1 PUF domain R5-TND (Homo sapiens, UniProt Q14671 828-1176, C1007T;R1008N;Q1011D). A digest of the protocol:
as §1

The target in assay [13] is PUM1 PUF domain R5-AQR (Homo sapiens, UniProt Q14671 828-1176, C1007A;R1008Q;Q1011R). The method in brief: as §1
Assay [14] deals with PUM1 PUF domain R5-PHD (Homo sapiens, UniProt Q14671 828-1176, C1007P;R1008H;Q1011D). A digest of the protocol:
as §1

The target in assay [15] is PUM1 PUF domain R3-VRW (Homo sapiens, UniProt Q14671 828-1176, C935V;Q939W). A digest of the protocol: as §1
The target of assay [16] is T1, PUM1 PUF domain R6-FYI (Homo sapiens, UniProt Q14671 828-1176, N1043F;Q1047I).
T1 sequence: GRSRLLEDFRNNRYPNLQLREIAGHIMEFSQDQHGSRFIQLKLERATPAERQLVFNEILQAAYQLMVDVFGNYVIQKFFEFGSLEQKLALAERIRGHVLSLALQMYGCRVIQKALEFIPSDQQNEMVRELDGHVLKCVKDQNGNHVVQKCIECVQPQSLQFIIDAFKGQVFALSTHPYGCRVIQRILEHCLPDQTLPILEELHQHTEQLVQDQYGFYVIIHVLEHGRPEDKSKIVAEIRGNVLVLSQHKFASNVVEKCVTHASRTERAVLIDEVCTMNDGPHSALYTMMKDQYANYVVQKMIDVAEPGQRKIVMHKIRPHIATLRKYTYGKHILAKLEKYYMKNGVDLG
A digest of the protocol: as §1

Assay [17] deals with T2, PUM1 PUF domain R6-TWS (Homo sapiens, UniProt Q14671 828-1176, N1043T;Y1044W;Q1047S).
T2 sequence: T1 sequence with F216T, Y217W, I220S
The method in brief: as §1

For assay [18], the target named is PUM1 PUF domain R7-RKR (Homo sapiens, UniProt Q14671 828-1176, S1079R;N1080K;E1083R). The method in brief:
as §1

The target of assay [19] is PUM1 PUF domain R1-RFI (Homo sapiens, UniProt Q14671 828-1176, S863R;R864F;Q867I). The method in brief:
as §1

Assay [20] concerns the target PUM1 PUF domain R1-KIE (Homo sapiens, UniProt Q14671 828-1176, S863K;R864I;Q867E). A digest of the protocol: as §1

Residue numbers refer to the chain shown, from its start.

Sequence of PUM1 PUF domain R5-TRA (Q14671 828-1176 C1007T/Q1011A): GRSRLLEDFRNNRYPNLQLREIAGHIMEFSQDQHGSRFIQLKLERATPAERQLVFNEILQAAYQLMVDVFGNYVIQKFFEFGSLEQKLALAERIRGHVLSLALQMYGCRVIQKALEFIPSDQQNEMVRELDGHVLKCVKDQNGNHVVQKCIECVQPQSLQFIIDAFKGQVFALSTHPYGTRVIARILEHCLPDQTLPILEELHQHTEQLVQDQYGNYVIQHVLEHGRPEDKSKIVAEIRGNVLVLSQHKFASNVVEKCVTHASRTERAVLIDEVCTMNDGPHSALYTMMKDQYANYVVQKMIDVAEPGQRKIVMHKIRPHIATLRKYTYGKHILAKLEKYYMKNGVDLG

With “GGCUAGAACUAGUGGAUCCCCCGGCGCCCGGCGGCUCGAGCCCGGGUAAGUGUACAUAGUCUGCAUGCCGCCGGGCGCCAUGCCUGCAGGUCGACUCUAGAAAACAUG”, the binding signal in [1] is 2.09 log2 enrichment (interaction score).
Turning to “GGCUAGAACUAGUGGAUCCCCCGGCGCCCGGCGGCUCGAGCCCGGGUAAGUGUAUAUAGUCUGCAUGCCGCCGGGCGCCAUGCCUGCAGGUCGACUCUAGAAAACAUG”, in assay [1], the binding signal was 2.73 log2 enrichment (interaction score).
Take “GGCUAGAACUAGUGGAUCCCCCGGCGCCCGGCGGCUCGAGCCCGGGUAAGUGUAAUUAGUCUGCAUGCCGCCGGGCGCCAUGCCUGCAGGUCGACUCUAGAAAACAUG”: in [2], the binding signal is 4.31 log2 enrichment (interaction score).
Turning to “GGCUAGAACUAGUGGAUCCCCCGGCGCCCGGCGGCUCGAGCCCGGGUAAGUGUAAAUCGUCUGCAUGCCGCCGGGCGCCAUGCCUGCAGGUCGACUCUAGAAAACAUG”, the values for the binding signal in assay [3] and in assay [4] were 3.96 log2 enrichment (interaction score) and 2.52 log2 enrichment (interaction score), respectively.
Turning to “GGCUAGAACUAGUGGAUCCCCCGGCGCCCGGCGGCUCGAGCCCGGGUAAGUGUGAAUAGUCUGCAUGCCGCCGGGCGCCAUGCCUGCAGGUCGACUCUAGAAAACAUG”, the binding signal in assay [5] was 1.91 log2 enrichment (interaction score).
Consider “GGCUAGAACUAGUGGAUCCCCCGGCGCCCGGCGGCUCGAGCCCGGGUAAGUCUAAAUAGUCUGCAUGCCGCCGGGCGCCAUGCCUGCAGGUCGACUCUAGAAAACAUG”, for which the binding signal is 3.58 log2 enrichment (interaction score) in assay [6] and 0.98 log2 enrichment (interaction score) in assay [7].
As for “GGCUAGAACUAGUGGAUCCCCCGGCGCCCGGCGGCUCGAGCCCGGGUAAGCGUAAAUAGUCUGCAUGCCGCCGGGCGCCAUGCCUGCAGGUCGACUCUAGAAAACAUG”, the binding signal in assay [8] is 2.46 log2 enrichment (interaction score); in assay [9] it was 7.26 log2 enrichment (interaction score).
With “GGCUAGAACUAGUGGAUCCCCCGGCGCCCGGCGGCUCGAGCCCGGGUAAGUGUAAGUAGUCUGCAUGCCGCCGGGCGCCAUGCCUGCAGGUCGACUCUAGAAAACAUG”, the binding signal in [10] is 2.55 log2 enrichment (interaction score).
For “GGCUAGAACUAGUGGAUCCCCCGGCGCCCGGCGGCUCGAGCCCGGGUAAGUGUUAAUAGUCUGCAUGCCGCCGGGCGCCAUGCCUGCAGGUCGACUCUAGAAAACAUG”, the binding signal in [5] is 2.4 log2 enrichment (interaction score); in assay [11], 2.64 log2 enrichment (interaction score); in assay [12] it was 2.81 log2 enrichment (interaction score); in [13], 3.22 log2 enrichment (interaction score); in assay [14], 3.76 log2 enrichment (interaction score).
Consider “GGCUAGAACUAGUGGAUCCCCCGGCGCCCGGCGGCUCGAGCCCGGGUAAGUGUCAAUAGUCUGCAUGCCGCCGGGCGCCAUGCCUGCAGGUCGACUCUAGAAAACAUG”, for which the binding signal in [13] is 5.35 log2 enrichment (interaction score).
“GGCUAGAACUAGUGGAUCCCCCGGCGCCCGGCGGCUCGAGCCCGGGUAAGUGUAAAUAGUCUGCAUGCCGCCGGGCGCCAUGCCUGCAGGUCGACUCUAGAAAACAUG”: the binding signal was 3.7 log2 enrichment (interaction score) in assay [15]; 2.82 log2 enrichment (interaction score) in assay [5]; 1.82 log2 enrichment (interaction score) in assay [8]; 2.78 log2 enrichment (interaction score) in [16]; 2.56 log2 enrichment (interaction score) in assay [17].
“GGCUAGAACUAGUGGAUCCCCCGGCGCCCGGCGGCUCGAGCCCGGGUAAGUGAAAAUAGUCUGCAUGCCGCCGGGCGCCAUGCCUGCAGGUCGACUCUAGAAAACAUG”: the binding signal in [17] is 5.32 log2 enrichment (interaction score).
As for “GGCUAGAACUAGUGGAUCCCCCGGCGCCCGGCGGCUCGAGCCCGGGUAAGUUUAAAUAGUCUGCAUGCCGCCGGGCGCCAUGCCUGCAGGUCGACUCUAGAAAACAUG”, the results for the binding signal in assay [18] and in assay [7] were 2.99 log2 enrichment (interaction score) and 4.32 log2 enrichment (interaction score), respectively.
As to “GGCUAGAACUAGUGGAUCCCCCGGCGCCCGGCGGCUCGAGCCCGGGUAAGUGUAAAUUGUCUGCAUGCCGCCGGGCGCCAUGCCUGCAGGUCGACUCUAGAAAACAUG”, the figures for the binding signal in [3], in assay [19] and in assay [20] were 1.47 log2 enrichment (interaction score), 2.47 log2 enrichment (interaction score) and 3.28 log2 enrichment (interaction score), respectively.

The record behind these values is PMC8384837, “Expanding the binding specificity for RNA recognition by a PUF domain”.
